This is a sample that favours compounds with a hit; in the whole collection about 4% have one here.
DUSP3 inh – inhibitors of human VHR1 phosphatase (DUSP3). P51452. recombinant VHR phosphatase, pNPP absorbance. inhibition, % at 13.3 µM. actives 0.52% (n = 290,000). AID 1654; in the data active = inhibition above about 50%
MazEF act – MazEF (E. coli) toxin RNase activation | P0AE70 | FAM/BHQ RNA-DNA oligo cleavage fluorescence, 5 h | activation, % at 20 µM | actives 0.32% (n = 350,000) | AID 504720; in the data active = activation above about 50%
BoNT F protease – BoNT F light chain protease inhibition; Multiplex microsphere protease cleavage assay, flow cytometry; actives 0.22% (n = 360,000); inhibition, % at 10 µM; AID 588497; in the data active = inhibition above about 35%, passing the limit was not always enough; inconclusive = no clear call, values can overlap the other calls; note: plate controls were buffer without enzyme for full effect and enzyme alone for no effect
Anthrax LF inh2 – anthrax lethal factor protease inhibition; actives 0.12% (n = 360,000); multiplex microsphere protease cleavage assay, LF; inhibition, % at 10 µM; P15917; AID 588501; note: plate controls were buffer without enzyme for full effect and enzyme alone for no effect
Autofluor counter – counter-screen for toxin protease inhibitors: compound fluorescence; AID 624483; compound autofluorescence counterscreen, microsphere flow cytometry; active compounds read high; fluorescence intensity (test concentration not listed); actives 3.1% (n = 360,000); in the data active = fluorescence intensity above about 16000; inconclusive = no clear call, values can overlap the other calls
BoNT-A LC inh2 – inhibitors of Botulinum neurotoxin A light chain protease | AID 588499 | multiplex microsphere protease substrate cleavage, flow cytometry | actives 0.17% (n = 360,000) | inhibition, % at 10 µM; note: plate controls were buffer without enzyme for full effect and enzyme alone for no effect
* = called active by the depositor; ? = inconclusive; . = no result shown. Cut-off read from the data, not from the text of the source, unless noted: active = inhibition above about 30%; inconclusive = no clear call, values can overlap the other calls; inactive = below that.

SMILES	DUSP3 inh	MazEF act	BoNT F protease	Anthrax LF inh2	Autofluor counter	BoNT-A LC inh2
COc1ccc(/C=C2\SC(=S)N(CCCC(=O)Nc3cc(C)on3)C2=O)cc1OC	10	150*	6	0	6076	0
CC(=O)Nc1ccc(S(=O)(=O)Oc2ccc(N3C(=O)C4CCCCC4C3=O)cc2)cc1 (stereo not drawn)	3	-5	-1	-6	19304*	?
CN(C)CC1(c2ccccc2)CCCC1	4	-2	-4	-1	17486*	-2
Cc1cccc(NC(=S)NNC(=O)c2ccccc2Br)c1	-10	-6	10	7	1854	1
O=C(C1=NNCC1c1ccc(Cl)cc1)C1CO1 (stereo not drawn)	-12	3	0	1	2181	0
CCOC(=O)Cn1cnc2scc(-c3ccc(C)cc3)c2c1=O	-9	1	6	-2	3066	3
O=C(Nc1cccc(S(=O)(=O)N2CCOCC2)c1)c1cc(=O)[nH]c2ccccc12	.	3	2	-4	3210	-1
CC1Cc2ccccc2N1C(=O)CN1C(=O)COc2ccccc21 (stereo not drawn)	27	0	-9	3	3595	0
CCc1nnc(NC(=O)CSc2nc3c(cc2C#N)CCC3)s1	16	-2	-12	0	2723	0
CCC(=O)n1nc(-c2ccccc2)nc1SCC(=O)Nc1ccc(C)cc1	21	-13	-3	-1	21542*	-1
CN(CCc1ccccc1)C(=O)c1cccc(NC(=O)Cc2cccc(NC(=O)C3CCCN(C(=O)C4CC4)C3)c2)c1 (stereo not drawn)	.	2	-4	-9	3902	0
CCC1Oc2ccccc2N(CC(=O)Nc2ccccc2OC)C1=O (stereo not drawn)	33	3	5	-1	22225*	?
COC(=O)C1=C(C)N(C)C(C)=C(C(=O)OC)C1c1ccncc1	12	4	7	0	3409	1
CC1(Oc2ccc(Cl)cc2)CCN(Cc2cccn2-c2nccs2)C1 (stereo not drawn)	.	.	-4	-4	3800	0
O=C(Nc1ccccc1)Nc1cccc(-c2nnco2)c1	53*	2	-6	0	3011	0
CC(C)C(c1nnnn1Cc1ccco1)N1CCN(C2CCCC2)CC1 (stereo not drawn)	10	-2	?	-4	4104	-1
O=C(CCNC(=O)C1CCN(S(=O)(=O)c2ccccc2)CC1)NCc1cccnc1	.	6	-4	-2	2941	0
CCn1c(C(=O)NCc2ccccn2)cc2sccc21	-1	5	-7	0	17121*	-2
COc1cc(/C=N/NC(=O)C(=O)NCc2ccco2)ccc1O	0	2	-11	-6	9709	-1
C=CCn1c(SCc2nc3ccccc3[nH]2)nnc1-c1ccc(OC)cc1	21	1	-1	-1	20347*	-2
Cc1ccc(NC(=O)CCC(=O)OCC(=O)c2ccc(Oc3ccc([N+](=O)[O-])cc3)cc2)c(C)c1	21	-16	1	-1	17075*	-1
COc1ccc(CCNC(=O)c2ccc(-c3ccc([N+](=O)[O-])cc3)o2)cc1OC	28	59*	8	9	2140	23
O=S(=O)(c1ccccc1)N1CCN(C2CCN(Cc3ccccc3)CC2)CC1	21	-9	-2	1	4334	0
Oc1[nH]c2ccccc2c1N=Nc1ccccc1Cl	.	17	-1	-7	3440	0
Cc1occc1C(=O)N1CCN(S(C)(=O)=O)CC1	25	1	0	-4	10994	1
SMILES	DUSP3 inh	MazEF act	BoNT F protease	Anthrax LF inh2	Autofluor counter	BoNT-A LC inh2
CCn1nc(NC(=O)c2ccncc2)c2cc3cc(C)ccc3nc21	-14	-3	?	-2	4495	2
Cc1ccc(C(=O)N(c2ccccn2)C(C)c2ccco2)cc1C (stereo not drawn)	18	6	4	-3	21171*	?
COc1ccc(N2C(=O)c3ccccc3NC23CCC(C)CC3)cc1 (stereo not drawn)	20	2	-1	0	22907*	0
CC(=O)Nc1ccc(CC(=O)N2CCN(Cc3ccccc3)CC2)cc1	36	-10	17	-6	3642	-4
CCOCCCNC(=O)C1c2ccccc2C(=O)N2CCc3ccccc3C12 (stereo not drawn)	14	2	0	-2	16166*	1
CCC1CN(C(=O)N2CCC(C(=O)NCCc3ccc(OC)c(OC)c3)CC2)c2ccccc2O1 (stereo not drawn)	1	-32	7	-2	5680	2
CC(C)(C)NC(=S)Nc1ccc(Br)cc1	-3	10	2	-1	22615*	-1
O=C(Oc1ccc2ccccc2c1)C1CCC1	51*	2	-7	6	3990	0
O=C(Oc1coc(CSc2nnc(NC(=O)C3CC3)s2)cc1=O)c1c(F)cccc1F	14	1	-4	-5	3946	48*
COc1ccc(N2C(=O)C(CC(=O)O)S/C2=N\N=C\c2cccs2)cc1 (stereo not drawn)	-1	-12	43*	3	3074	3
Cn1c(C(=O)NCCN2CCOCC2)cc2sccc21	14	3	4	0	7678	1
O=C(Nc1ccc(-c2nnco2)cc1)c1ccccc1	-4	8	2	-3	2408	0
CC(C)(C(=O)c1ccccc1)/[N+]([O-])=C/c1ccc(Br)cc1	.	4	7	-4	22272*	3
Cc1cc(C)n(-c2nc3ccccc3[nH]c2=O)n1	0	-1	4	0	5868	1
Cc1ccnc(-n2c(C)nc3ccccc3c2=O)c1	-5	5	0	-6	9907	0
Cn1ccnc1SCC(=O)Nc1cccc(O)c1	15	-1	0	-3	17009*	-2
Cc1ccccc1Nc1nc(N)nc(COC(=O)CCS(=O)(=O)c2ccccc2)n1	19	6	-5	-2	24248*	-1
O=c1cc[nH]c2cccc(Cc3ccccc3)c12	14	0	-2	-4	24296*	-2
NNC(=S)Nc1ccc(OC(F)(F)F)cc1	17	6	.	.	.	.
Cc1ccc(Sc2nnc(Cc3ccccc3)c3ccccc23)cc1	2	6	0	-5	22795*	?
CCCCn1c(SCC(=O)NCc2ccco2)nc2c(sc3ccccc32)c1=O	12	-50	-1	-1	22504*	?
O=C(Cn1cc(C(F)(F)F)ccc1=O)Nc1cc(S(=O)(=O)N2CCOCC2)ccc1Cl	-3	0	-4	0	2574	0

Source: PubChem
